# CYP2C9 activ – CYP2C9 (human) activation; P11712; recombinant CYP2C9, luciferin-H conversion, luminescence; hits give high values; factor 1 = untreated enzyme, 0 = blocked; activation factor at 5 µM; 96,000 compounds, 1.4% hits; AID 1024;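 active = activation factor of 2 or more for CYP2C9 at a 5 µM dose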
# Target sequence (P11712 whole entry, looked up): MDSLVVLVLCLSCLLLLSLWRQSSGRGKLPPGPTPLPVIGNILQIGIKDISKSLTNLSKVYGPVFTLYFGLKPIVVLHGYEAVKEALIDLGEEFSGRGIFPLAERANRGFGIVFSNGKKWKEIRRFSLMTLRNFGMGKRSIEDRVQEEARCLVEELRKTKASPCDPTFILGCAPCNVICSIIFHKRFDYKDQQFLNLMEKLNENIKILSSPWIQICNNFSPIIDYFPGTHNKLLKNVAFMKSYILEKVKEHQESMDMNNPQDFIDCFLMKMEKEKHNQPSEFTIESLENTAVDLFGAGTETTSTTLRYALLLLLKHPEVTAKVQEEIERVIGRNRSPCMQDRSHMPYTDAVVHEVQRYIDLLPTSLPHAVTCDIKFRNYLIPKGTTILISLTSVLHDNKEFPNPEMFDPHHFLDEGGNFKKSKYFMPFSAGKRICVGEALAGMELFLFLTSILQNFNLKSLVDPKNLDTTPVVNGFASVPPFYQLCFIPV
# CYP2C9 inh – human CYP2C9 inhibition; P11712; inhibition, % at 5 µM; AID 777; 96,000 compounds, 20% hits; CYP2C9 Supersomes, luciferin-H conversion, luminescence;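 active = blocking of liver enzyme CYP2C9 beyond about 50% at 5 µM, limit read from the data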
# CYP2C19 inhib – inhibitors of human CYP2C19; 96,000 compounds, 21% hits; CYP2C19 Supersomes, luciferin-H EGE luminescence, 30 min; inhibition, % at 5 µM; P33261;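 active = CYP2C19 inhibition above a set limit at 5 µM in the primary screen, cut at about 50% in these data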
# CYP2C19 activ – activators of human cytochrome P450 2C19; P33261; recombinant CYP2C19, luciferin-H EGE luminescence; hits give high values; 0 = fully inhibited enzyme, 1 = untreated enzyme; activation factor at 5 µM; 96,000 tested, under 10 active; AID 1025;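 active = activation factor of at least 2 at 5 µM in the primary screen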
# A number is an active result; – = inactive. Shown are actives, neighbours in structure and some others; about 31% of the full set was active somewhere.
SMILES,CYP2C9 activ,CYP2C9 inh,CYP2C19 inhib,CYP2C19 activ
N/C(=N\OS(=O)(=O)c1ccc(Cl)cc1)c1ccncc1,–,80.8,68.2,–
Nc1nnc(CCc2ccccc2)s1,–,–,–,–
Clc1ccc(CNCCC2=CCCCC2)cc1,–,–,100.4,–
CC(C)N(Cc1nc(-c2ccccc2)no1)C(=O)c1ccc(Cl)cc1,–,80,79,–
CC(NC(=O)C(C)(C)C)c1nc2ccccc2n1C (configuration not stated),–,–,–,–
CCCSc1nnc(-c2ccccc2N)c(=O)[nH]1,–,–,–,–
O=C(NCc1cccnc1)c1cccc(S(=O)(=O)N2CCOCC2)c1,–,–,61.1,–
O=C(N/N=C/c1ccccc1Br)c1ccc(CSc2cccc3cccnc23)cc1,–,50,–,–
COc1cc(C(=O)N2CCN(S(=O)(=O)c3ccc(F)cc3)CC2)cc(OC)c1OC,–,–,–,–
Cc1ncc(CSc2nc3ccccc3[nH]2)c(N)n1,–,–,–,–
O=c1cc(CN2CCN(Cc3ccccc3)CC2)c2cc(Cl)ccc2o1,–,–,–,–
CCC1(C)Cc2ccccc2/C(=C/C(=O)N2CCCCC2)N1 (configuration not stated),–,–,–,–
Cc1ccc(C)c(-n2c(Cc3cc(=O)[nH]c(=O)[nH]3)nnc2SCC(=O)NCC2CCCO2)c1 (configuration not stated),–,–,–,–
Cc1ccc(-c2nnn(CC(=O)NC3CC4CCC3C4)n2)cc1 (configuration not stated),–,–,–,–
C=CCN(C(=O)CNS(=O)(=O)c1ccccc1)C(C(=O)NCCOC)c1ccncc1 (configuration not stated),–,–,–,–
CCOc1ccc(NC(=O)c2ccc(OC)cc2)cc1,–,–,–,–
Cc1ccc2c(Cl)c(C(=O)NCc3cccnc3)sc2c1,–,–,–,–
Cc1ccc(S(=O)(=O)C2(C(=O)Nc3cccnc3)CC2)cc1,–,–,56,–
COc1cccc(-c2nnc(SCC(N)=O)n2-c2ccc(Cl)cc2)c1,–,–,–,–
CSc1nc(NCCOCCO)c2sc3nc(-c4ccco4)c4c(c3c2n1)CCC4,–,63.1,–,–
COc1ccc(S(=O)(=O)Nc2nc3n(n2)C(c2ccc(Cl)cc2)CC(=O)N3)cc1 (configuration not stated),–,–,–,–
CC(=O)Nc1cccc(NC(=O)c2oc3ccccc3c2C)c1,–,–,52.6,–
O=C(CSc1nc(-c2ccccc2)cc(C(F)(F)F)n1)N1CCOCC1,–,–,–,–
O=C(NCCCn1ccnc1)C1c2ccccc2Oc2ccccc21,–,98,100,–
COC(=O)c1cn(NC(=O)C2COc3ccccc3O2)c(=O)c2ccccc12 (configuration not stated),–,–,–,–
SMILES,CYP2C9 activ,CYP2C9 inh,CYP2C19 inhib,CYP2C19 activ
CCOC(=O)Cn1nnc(-c2ccc(OCC(C)C)cc2)n1,–,–,–,–
CCOC(=O)C1CCN(S(=O)(=O)c2ccc3[nH]c(=O)oc3c2)CC1,–,–,56,–
CCN(c1ccccc1)S(=O)(=O)c1cnc[nH]1,–,100,98,–
NS(=O)(=O)c1ccc(NCc2ccccc2OCc2ccc(F)cc2)cc1,–,77.6,–,–
COC(=O)c1cccc(C(=O)Nc2ccc(C)cc2Br)n1,–,54.5,–,–
C=CCn1c(SCc2c(C)noc2C)nc2sc(C)c(C)c2c1=O,–,56,–,–
CCN(CC)C(=O)COc1ccc(CC(=O)O)cc1OC,–,–,–,–
Cc1cccc(Nc2nc(N)nc(CN3CCN(c4ccccc4)CC3)n2)c1,–,66.7,52.7,–
O=C1CC(N2CCN(c3ccccc3)CC2)C(=O)N1CCc1ccccc1 (configuration not stated),–,–,–,–
CCOC(=O)/C=C1\SCC(=O)N1CC(O)CN1C(=O)CS/C1=C\C(=O)OCC,–,–,–,–
CCC(CC)C(=O)c1c[nH]c(C(=O)NCC2CCCO2)c1 (configuration not stated),–,–,–,–
CC1(O)c2ccccc2C(=O)N1Cc1ccccc1 (configuration not stated),–,–,85.3,–
Cc1ccc(OC(C)C(=O)N2CCc3ccccc32)cc1 (configuration not stated),–,–,–,–
C=CCC1(O)C(=O)N2C(=C1C(=O)N1CCOCC1)c1ccccc1CC2(C)C (configuration not stated),–,–,–,–
CCCn1c(SCC(=O)Nc2c(C)cccc2CC)nnc1C(C)C,–,–,–,–
C=CCn1c(SCC(=O)Nc2cc(C)c(Cl)cc2OC)nnc1-c1ccco1,–,–,–,–
COc1ccc(CCNc2oc(-c3ccc(C)cc3)nc2C#N)cc1OC,–,50,–,–
COc1ccccc1-c1cc(C(=O)N2CCN(c3ccccc3OC)CC2)no1,2.7,–,54.5,–
CCN=C1SC(CC(=O)Nc2ccc(C(F)(F)F)cc2)C(=O)N1CC (configuration not stated),–,–,64.9,–
CCc1cc(C(=O)OC)c(NC(=O)C2CC(=O)NN2Cc2ccccc2)s1 (configuration not stated),–,–,–,–
CCOC(=O)N1CCC(=NNS(=O)(=O)c2cccc([N+](=O)[O-])c2)CC1,–,–,–,–
Nc1nc(SCC(=O)N2CCCc3ccccc32)[nH]c(=O)c1-c1ccccc1,–,51,–,–
O=C(CSc1nnc(NCc2ccccc2)s1)c1ccco1,–,81.2,61.6,–
c1ccc(-c2cnnc(N3CCCCC3)n2)cc1,–,–,83,–
COc1cc(OC)cc(C(=O)Nc2cccc(C(C)=O)c2)c1,–,76,71,–
SMILES,CYP2C9 activ,CYP2C9 inh,CYP2C19 inhib,CYP2C19 activ
OCc1csc(=Nc2ccccc2)n1-c1ccccc1,–,–,88,–
O=C(CCSCCc1ccccn1)Nc1ccc(Cl)cn1,–,–,–,–
COc1ccc2c(c1)c(C(O)CN1CCC(Cc3ccccc3)CC1)c(C)n2C (configuration not stated),–,–,–,–
Cc1ccc(C)n1-n1c(C)nc2scc(-c3ccccc3)c2c1=O,–,74,72,–
COc1ccc(-c2nnc(SCC(=O)NCc3ccco3)n2C)cc1,–,–,–,–
COc1ccc(-n2c(-c3ccc(F)cc3)cnc2SCC(=O)NCc2ccco2)cc1,–,94.3,91.9,–
Cc1nc(NC(=O)c2cccnc2)ccc1Br,–,–,–,–
O=C(Nc1cccc(-c2nnc(-c3ccco3)o2)c1)C(c1ccccc1)c1ccccc1,–,97.8,83.4,–
CCOC(=O)Cc1csc(SCC(=O)N2CCN(c3ccc(OC)cc3)CC2)n1,–,–,–,–
CCCS(=O)(=O)N1CCN(C(=O)COc2ccccc2)CC1,–,–,58.8,–
